This is part of a sample that, as a whole, favours compounds with a hit. Of some 83,000 tested, about 20% had one in any assay.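 Assay: single dose, 48 h. Readout: percent growth (0 = no net growth; negative = cell death). Active: <10.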 A number with no mark means an inactive call. Calls of active or inactive are those of the source.
Legend:
Assay in all cases: NCI-60 one-dose screen, 48 h (100 = growth as untreated, 0 = no growth, -100 = all killed)
Details in all cases: 10 µM
HCT-15 colon = tested on: HCT-15 colon
SNB-75 CNS = tested on: SNB-75 CNS
SNB-19 CNS = tested on: SNB-19 CNS
U251 CNS = tested on: U251 CNS
PC-3 prostate = tested on: PC-3 prostate
SK-MEL-5 melanoma = tested on: SK-MEL-5 melanoma
UACC-62 melanoma = tested on: UACC-62 melanoma
LOX IMVI melanoma = tested on: LOX IMVI melanoma
SK-MEL-28 melanoma = tested on: SK-MEL-28 melanoma
SK-MEL-2 melanoma = tested on: SK-MEL-2 melanoma
SN12C renal = tested on: SN12C renal
UO-31 renal = tested on: UO-31 renal
TK-10 renal = tested on: TK-10 renal
ACHN renal = tested on: ACHN renal
CAKI-1 renal = tested on: CAKI-1 renal
A498 renal = tested on: A498 renal
MOLT-4 leukemia = tested on: MOLT-4 leukemia
EKVX NSCLC = tested on: EKVX NSCLC
CCRF-CEM leukemia = tested on: CCRF-CEM leukemia

SMILES	growth (HCT-15 colon)	growth (SNB-75 CNS)	growth (SNB-19 CNS)	growth (U251 CNS)	growth (PC-3 prostate)	growth (SK-MEL-5 melanoma)	growth (UACC-62 melanoma)	growth (LOX IMVI melanoma)	growth (SK-MEL-28 melanoma)	growth (SK-MEL-2 melanoma)	growth (SN12C renal)	growth (UO-31 renal)	growth (TK-10 renal)	growth (ACHN renal)	growth (CAKI-1 renal)	growth (A498 renal)	growth (MOLT-4 leukemia)	growth (EKVX NSCLC)	growth (CCRF-CEM leukemia)
CCCCOCC(=O)NC(NP(=O)(N(C)C)N(C)C)C(Cl)(Cl)Cl (stereo not drawn)	140%	106%	107%	120%	113%	118%	103%	110%	125%	107%	110%	92%	134%	143%	92.3%	118%	99.5%	–	–
CC1(C)CC(OCCCC[P+](c2ccccc2)(c2ccccc2)c2ccccc2)CC(C)(C)N1O	9.52% (active)	-3.17% (active)	3.91% (active)	8.32% (active)	-45.6% (active)	-98.4% (active)	-35.9% (active)	-74.2% (active)	-55.8% (active)	-23.4% (active)	4.65% (active)	-18.8% (active)	-21.1% (active)	-8.25% (active)	-25.7% (active)	-5.35% (active)	0.462% (active)	3.22% (active)	-37.1% (active)
COc1ccc(Nc2nc(NCc3ccccc3)c3ccccc3n2)cc1	72.4%	-33% (active)	14.4%	32.9%	57.3%	63.9%	65.3%	46.8%	–	63.4%	69.5%	58.9%	40.6%	15.6%	35.7%	38.9%	81.8%	–	68.4%
FC(F)(F)c1ccc(-c2cnc(Br)nc2NC2CCCCCC2)cc1	73.1%	63.2%	42.9%	12.1%	5.8% (active)	17.9%	14.4%	40.1%	36.1%	13.2%	21.9%	34.7%	36.6%	10.4%	72.6%	81.3%	57%	–	28.5%
C/C(=N\NC(=S)N1CCCC1)c1ccccn1	31%	39.2%	20.3%	4.05% (active)	24.7%	4.15% (active)	-35.9% (active)	1.56% (active)	24.3%	13.8%	14.3%	-3.72% (active)	28.5%	15.5%	6.32% (active)	-5.14% (active)	3.06% (active)	–	0.145% (active)
COc1ccc(-c2oncc2-c2cc(OC)c3c(c2)OCO3)cc1	15.9%	-9.45% (active)	46.2%	28%	40.4%	17.9%	50.7%	34.2%	37%	-1.77% (active)	35.9%	39.8%	48.2%	41.1%	22.9%	7.82% (active)	22.4%	–	16%
CCCN(CCC)CCCNC(=O)c1cc2c(-c3ccc(OC)c(OC)c3)nn(C)c2s1	24.7%	22.7%	35%	9.87% (active)	16.1%	-60.8% (active)	14.1%	10.2%	37.6%	-31.3% (active)	20.8%	6.68% (active)	55.8%	25%	28.5%	-0.28% (active)	-8.08% (active)	–	-15.9% (active)
CC(=O)Nc1nc(C)c(C(=O)NNC=O)s1	99.5%	–	117%	109%	91.6%	104%	97.1%	104%	104%	62.7%	98.7%	100%	–	108%	109%	104%	98.1%	–	–
O=c1cc(CSc2nnc(-c3ccccc3)n2-c2ccc(F)cc2)c2ccc3ccccc3c2o1	98.2%	92.9%	99.1%	98.8%	79%	79%	83.2%	90.3%	104%	79.7%	–	65.6%	104%	99%	88.6%	118%	82.7%	95.3%	108%
Cc1cc(C#Cc2ccccc2)ccc1-n1c(/C=C/c2cc(O)ccc2O)nc2ccccc2c1=O	-33.6% (active)	16.2%	26.6%	5.85% (active)	3.46% (active)	-84.5% (active)	-55.6% (active)	-80.6% (active)	-45.3% (active)	-12.9% (active)	-5.43% (active)	-27.9% (active)	–	8.83% (active)	-5.93% (active)	41%	3.81% (active)	–	7.82% (active)
CC(=O)Oc1c(C)c(C)c2c(c1C)CCC(C)(CC(=O)OCCCCCCCCCCC[P+](c1ccccc1)(c1ccccc1)c1ccccc1)O2 (stereo not drawn)	-69.3% (active)	-47.8% (active)	-78.8% (active)	-93.1% (active)	-51% (active)	-96.7% (active)	-86.1% (active)	-92.6% (active)	-86.9% (active)	-88.7% (active)	-82.3% (active)	-5.35% (active)	-97% (active)	-95.4% (active)	-76.3% (active)	-20.5% (active)	-23.6% (active)	–	3.68% (active)
O=C1CC[C@@H](C(=O)N[C@H]2CSSC[C@@H](C(=O)NCCc3ccccc3)NC(=O)[C@H](Cc3ccccc3)NC(=O)[C@@H]3CCCN3C(=O)[C@@H]3CCCN3C2=O)N1	102%	92.7%	102%	96.8%	84.1%	100%	94.6%	94.1%	102%	94.2%	–	99.1%	86.9%	104%	97.3%	91.2%	85.8%	101%	69.4%
CCCOCC(O)CNCCN (stereo not drawn)	98.2%	93.4%	102%	95.5%	83.4%	106%	101%	104%	110%	116%	92.8%	87.8%	102%	95.4%	92.5%	89%	115%	–	97.6%
COc1cccc(-c2nnc(COc3ccc(-c4nc5ccccc5[nH]4)cc3OC)o2)c1	78.3%	109%	98.1%	97%	97.7%	67.4%	95.1%	104%	98.1%	99.3%	85.9%	87.9%	132%	103%	98.7%	71.8%	71.5%	–	44.9%
O=S(=O)(NC1c2ccccc2Oc2ccccc21)c1cc(Cl)ccc1Cl	93.7%	–	97.2%	–	88.9%	94.6%	93.2%	96.1%	110%	103%	–	79.3%	–	82.7%	88.7%	94.3%	96.7%	–	74.8%
COc1cc(CSc2nc3ccc(Cl)cc3c(=O)n2-c2ccccc2)cc(OC)c1OC	52.5%	75.8%	80.6%	–	73.2%	81.3%	64.1%	79.3%	103%	77.5%	76%	47.8%	97.7%	78.9%	73.9%	81.7%	69.8%	–	95.1%
CCCCCCCOc1cccc(/C=C2/C(=O)N=C3SCCCN32)c1	60.8%	75.1%	63.4%	51%	70.4%	63.7%	54.9%	44.9%	82.3%	83%	–	61.9%	75.7%	79.2%	84.9%	97.6%	50.2%	–	60.4%
O=C1/C(=C/c2ccc([N+](=O)[O-])s2)Oc2ccc(Cl)cc21	-40% (active)	-15% (active)	7.13% (active)	-65.4% (active)	-48% (active)	-88.7% (active)	-82.4% (active)	-70.1% (active)	-56.8% (active)	-53.7% (active)	-54.3% (active)	-89.4% (active)	-32.7% (active)	-71.1% (active)	-29.9% (active)	9.57% (active)	-15.7% (active)	–	2.86% (active)

From PubChem BioAssay (NCI)
